SRC2 TRFRET art = counter-screen for PPARgamma SRC-2 recruitment agonists: TR-FRET artefact; AID 1049; actives 0.4% (n = 200,000); TR-FRET ratio at 8 µM; hits give high values
SRC1 TRFRET art = counter-screen for PPARgamma SRC-1 recruitment agonists: TR-FRET artefact; TR-FRET detection artefact counter-screen, emission ratio; hits give high values; actives 0.34% (n = 99,000); TR-FRET ratio at 8 µM; in the data active = TR-FRET ratio above about 2300
PPARg SRC3 recr = agonists of human PPARgamma SRC-3 coactivator recruitment; P37231; biochemical PPARgamma/SRC-3 coactivator recruitment assay; activation, % at 8 µM; actives 0.26% (n = 200,000); AID 731; in the data active = activation above about 23%;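 also: 0% = DMSO and 100% = reference agonist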
Target sequence (P37231 whole entry, looked up): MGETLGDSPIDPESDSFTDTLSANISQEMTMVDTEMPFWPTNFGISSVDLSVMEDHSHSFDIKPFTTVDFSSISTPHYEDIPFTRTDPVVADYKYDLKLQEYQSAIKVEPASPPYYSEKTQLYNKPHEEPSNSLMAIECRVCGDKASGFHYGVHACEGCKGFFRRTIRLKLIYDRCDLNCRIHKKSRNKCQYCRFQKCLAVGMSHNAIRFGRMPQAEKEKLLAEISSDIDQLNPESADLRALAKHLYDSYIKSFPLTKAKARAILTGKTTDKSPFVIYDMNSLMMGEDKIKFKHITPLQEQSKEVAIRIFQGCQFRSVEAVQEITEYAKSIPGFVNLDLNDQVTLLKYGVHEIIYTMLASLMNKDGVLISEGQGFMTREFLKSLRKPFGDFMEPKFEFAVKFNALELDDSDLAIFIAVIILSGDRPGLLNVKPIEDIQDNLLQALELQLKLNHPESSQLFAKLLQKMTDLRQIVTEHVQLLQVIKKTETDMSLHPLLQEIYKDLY
SRC3 TRFRET art = counter-screen for PPARgamma SRC-3 recruitment agonists: TR-FRET artefact. TR-FRET ratio at 8 µM. AID 1048. actives 0.39% (n = 99,000). PPARgamma/SRC-3 format; hits give high values
PPARg SRC1 recr = agonists of human PPARgamma SRC-1 coactivator recruitment; P37231; actives 0.41% (n = 200,000); PPARgamma-SRC-1 coactivator recruitment biochemical assay; activation, % at 8 µM; in the data active = activation above about 19%;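 also: 0% = DMSO and 100% = reference agonist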
PPARg SRC2 recr = PPARgamma-driven SRC-2 recruitment agonism; activation, % at 8 µM; P37231; AID 1032; PPARgamma LBD-SRC-2 recruitment, biochemical; actives 0.34% (n = 200,000); in the data active = activation above about 22%;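 also: 0% = vehicle and 100% = reference agonist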
Starred values were filed as active, the others as inactive; / = no result given. Only some compounds are listed: those with a hit (about 0.9% of all), similar ones and a draw of the others. Rule as the data show it, unless noted: active = TR-FRET ratio above about 2000; inactive = the rest.

SMILES	SRC2 TRFRET art	SRC1 TRFRET art	PPARg SRC3 recr	SRC3 TRFRET art	PPARg SRC1 recr	PPARg SRC2 recr
COc1cc([N+](=O)[O-])ccc1NC(=O)CCCOc1cc(C)ccc1C	1601	1815	-2	1624	11	9
O=C(Nc1nc2c(ccc3ccccc32)s1)c1cc([N+](=O)[O-])ccc1N1CCOCC1	1851	2030	-1	1643	4	-8
CN(C)S(=O)(=O)c1ccc(N2CCCC2)c(C(=O)Nc2nc3c(ccc4ccccc43)s2)c1	2069*	2112	7	2179*	2	10
COCCNC(=O)c1c(NC(=O)c2nc(SC)ncc2Cl)sc2c1CCCC2	1442	/	5	/	0	-1
COc1ccc(-c2cc(-c3cccs3)c(C#N)c(SCC(=O)NCc3ccccc3OC)n2)cc1	1559	/	-6	/	27*	-3
O=C(O)c1c2c(nc3ccc(S(=O)(=O)N4CCC(C(=O)NC5CCCCCC5)CC4)cc13)CCCC2	1592	1671	8	1592	5	5
CCOc1ccc(-n2c3nc4ccccc4nc3c3c(=O)n(Cc4ccco4)cnc32)cc1	1566	/	84*	/	45*	7
CCOC(=O)C1=C(C)OC(N)=C(C#N)C1c1cc(C)sc1C (stereo not given)	1603	/	-6	/	-6	4
Cn1c(=O)c(C(=O)NC2CCCCCCC2)c(O)c2ccccc21	1608	3217*	-2	1661	50*	8
CNC(=S)N1N=C(c2ccc(C)cc2)CC1c1cc(OC)ccc1OC (stereo not given)	1638	2589*	6	2547*	11	5
COc1ccc(C2=NN(C(=O)CSc3nc4ccccc4s3)C(c3ccc(F)cc3)C2)cc1 (stereo not given)	1326	1833	-4	1435	-8	8
Cn1c(SCc2cc(=O)[nH]c3ccccc23)nnc1-c1ccc(Br)cc1	1372	/	6	/	3	3
CCn1c(=O)cc(OCC(=O)NCc2cccnc2)c2ccccc21	1642	/	1	/	4	-1
O=C(CSc1ccc(-c2ccco2)nn1)NCc1ccccc1Cl	1506	2338*	6	1557	3	6
CCOC(=O)c1ccc(N2CSC3=C(C#N)C(c4cccs4)CC(=O)N3C2)cc1 (stereo not given)	2211*	/	19	/	7	20
CNC(=S)N1N=C(c2ccccc2)CC1c1ccccc1Cl (stereo not given)	1821	2109	12	2267*	13	14
COc1cccc(-c2nn(-c3ccccc3)cc2C(=O)OCC(=O)Nc2ncc(Cl)cc2Cl)c1	2626*	2559*	0	3059*	8	11
COCc1cc(SC2CCCCC2)nc(C)n1	1639	1747	1	1542	2	1
CC(=O)CSc1ccc(-c2nc3cc(C)c(C)cc3[nH]2)cn1	1502	1783	0	1677	-2	0
CCN(CC)S(=O)(=O)c1cc(NC(=O)c2ccc(Br)s2)ccc1C	1640	2789*	7	1805	0	14
Cc1nc(N2CCN(S(=O)(=O)c3ccc(F)cc3)CC2)c2c(-c3cccs3)csc2n1	2641*	3173*	0	2853*	-2	-7
O=C(c1ccc(Cn2c(=S)[nH]c3cc4c(cc3c2=O)OCO4)cc1)N1CCN(c2ccccc2)CC1	1767	2110	2	1780	18	-1
O=c1c(Cl)c(Nc2cccc(Cl)c2)cnn1-c1nc2ccccc2s1	2092*	2149	4	2400*	9	5
COc1cccc(NC(=O)Cn2c(=O)n(CC3CCCO3)c(=O)c3ccccc32)c1 (stereo not given)	1433	/	6	/	1	4
N#Cc1c(N)nc(SCC(=O)NCc2ccc3c(c2)OCO3)c(C#N)c1-c1cccs1	1660	/	4	/	4	8
O=C(CCCCCn1c(=S)[nH]c2ccc(N3CCOCC3)cc2c1=O)NCc1ccc2c(c1)OCO2	1663	1919	13	3424*	3	6
COc1ccc(C2(O)CCN(CC(=O)Nc3nccs3)CC2)c(OC)c1	1972*	/	1	/	8	4
O=S(=O)(Nc1ccc(C(F)(F)F)cc1)c1cnc[nH]1	1467	1541	-1	1657	8	6
Cc1ccc(C(=O)c2cnc3cc4c(cc3c2S(=O)(=O)c2ccccc2)OCCO4)cc1	1863	2238	-2	2485*	-7	0

From PubChem BioAssay
